Source: PubChem (National Center for Advancing Translational Sciences (NCATS))
Most compounds without a hit are left out; they make up all but 6.2% or so of the library.
Luc counter: blocks Kinase-Glo luciferase, a counter-screen artifact. Kinase-Glo luciferase, ATP luminescence, 8 min. Q27757. actives 0.28% (n = 200,000). Potency, µM (doses to about 38.3 µM), for the others: at the highest dose activity change, negative = inhibition, hits mostly inhibitors; further: nearly all actives have a fitted effect of over 60% in size
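Inhibition of Kinase-Glo luciferase light generation was assessed at 10 uM ATP in pH 7.2 imidazole buffer, with luminescence measured after eight minutes at ambient temperature.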
Gal4-VP16 FLuc: Gal4-VP16 reporter inhibition counter-screen; Potency, µM (top dose mostly 53.6 µM), for the others: at the highest dose activity, negative = inhibition, actives largely listed as inhibitors; actives 3.5% (n = 310,000); AID 2546; Drosophila S2 Gal4-VP16 UAS-luciferase, luminescence, 20 h;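 further: Gal4-VP16 expression switched on by copper sulfate through the metallothionein promoter; nearly all actives have a fitted effect of over 50% in size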
RORgamma inh: inhibitors of mouse ROR gamma transcriptional activity. Potency, µM (series often up to 53.6 µM), inactives show at the highest dose activity change, negative = inhibition, usual class: inhibitors. actives 5.4% (n = 310,000). Drosophila S2 Gal4-RORgamma UAS-luciferase reporter, 20 h; further: nearly all actives have a fitted effect of over 60% in size
Target sequence (P51450 whole entry, looked up, the tested form may be a part): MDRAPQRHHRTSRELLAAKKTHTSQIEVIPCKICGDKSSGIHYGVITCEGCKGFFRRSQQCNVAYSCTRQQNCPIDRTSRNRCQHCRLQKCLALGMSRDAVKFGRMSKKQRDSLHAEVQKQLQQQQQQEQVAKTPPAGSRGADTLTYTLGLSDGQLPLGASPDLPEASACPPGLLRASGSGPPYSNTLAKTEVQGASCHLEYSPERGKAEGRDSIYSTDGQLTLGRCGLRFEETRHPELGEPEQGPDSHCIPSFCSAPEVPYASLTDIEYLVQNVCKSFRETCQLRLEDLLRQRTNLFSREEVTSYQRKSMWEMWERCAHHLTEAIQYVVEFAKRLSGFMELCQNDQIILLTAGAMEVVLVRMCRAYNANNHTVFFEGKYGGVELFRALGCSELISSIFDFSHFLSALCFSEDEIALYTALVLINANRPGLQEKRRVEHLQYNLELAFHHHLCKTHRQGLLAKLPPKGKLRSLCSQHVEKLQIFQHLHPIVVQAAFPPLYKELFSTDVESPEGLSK
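In this cell-based reporter format, copper sulfate (700 uM final) drives Gal4–ROR gamma fusion expression from a metallothionein promoter in Drosophila Schneider cells; compounds preincubated 1 hr, reporter read after 20 hr at ambient temperature.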
Starred values were filed as active, the others as inactive; ? = inconclusive; nt = no result given; [ ] = another dose, or the depositor's remark. The call rests on the fitted dose curve; in most records, active means well fitted curve in the direction sought with a large enough effect; inconclusive means small, poorly fitted or top-dose-only effect, or another doubt; inactive means no such curve, though single readings can be large; an effect the other way counts as inactive or inconclusive. On the % scale 0 is the no-effect control and ±100 the full control effect; potency means the concentration at half of the fitted maximal effect.

SMILES	Luc counter	Gal4-VP16 FLuc	RORgamma inh
CCC1(C)Cc2ccccc2-c2nc[nH]c(=O)c21 (stereo not drawn)	nt	11.4%	-25.3%
O=C(NO)c1ccccc1O	-0.7%	-9.3%	3.4%
CC(C)C[C@H](NC(=O)c1nc[nH]c1C(=O)NCc1ccccc1)C(=O)OC(C)(C)C	nt	10µM*	4.47µM*
Cn1c(=O)c2c(nc(NCc3ccco3)n2Cc2ccc(Cl)cc2Cl)n(C)c1=O	nt	6.31µM*	?
Cc1c[nH]c2cccc(OCC(O)CNC(C)(C)C)c12 (stereo not drawn)	-2.0%	-11.0%	1.41µM*
CCC1(c2ccc(Cl)cc2)NC(=S)N(c2ccc(C)c(C)c2)N1 (stereo not drawn)	nt	-5.2%	?
CC(=O)c1c(C)oc2ccc(NS(=O)(=O)c3ccc(F)cc3C)cc12	nt	12.6µM*	?
CCOC(=O)c1c(C)[nH]c(C(=O)COC(=O)C2(C)CC2(Cl)Cl)c1C (stereo not drawn)	0.7%	-14.4%	6.4%
O=C(NC(=S)Nc1ccccc1N1CCCC1)c1ccc([N+](=O)[O-])cc1	-1.5%	0.112µM*	0.0501µM*
Nc1nc2ccccc2n1C(=O)CCc1ccccc1	-1.9%	18.8%	16.1%
CN1CCN(C(=O)CCCN2C(=O)/C(=C/c3cccc(Br)c3)SC2=S)CC1	nt	-6.1%	?
O=C(CCCn1c(=S)[nH]c2cc3c(cc2c1=O)OCO3)NCc1cccc(Cl)c1	nt	?	12.6µM*
N#Cc1ccccc1NC(=O)CSC1=Nc2ccccc2C2CC=NN12 (stereo not drawn)	-0.7%	?	11.2µM*
Cc1ccc(S(=O)(=O)NC(=O)NC2CCCC2)cc1	nt	4.8%	18.2%
Cc1ccc(C(=O)N2N=C(c3ccccc3)CC2(O)C(F)(F)F)o1 (stereo not drawn)	-0.7%	-10.9%	-3.9%
Cc1cccc(NC(=S)NCc2ccccc2)c1C	nt	5.62µM*	3.98µM*
C=CCNC(=S)Nc1ccc(Br)cc1F	2.5%	?	15.8µM*
C=C(C)COc1ccc(-c2nc(N)ncc2Oc2ccccc2OC)c(O)c1	-5.8%	-11.3%	16.7%
Cc1cc(Oc2ccccc2)nc(OCC#N)n1	-2.8%	-20.2%	4.8%
c1ccc2c(c1)Sc1ccccc1N2CCN1CCCC1	nt	-0.8%	20.9%
COc1ccc([C@@H]2CC(=O)c3c(O)cc(O[C@@H]4O[C@H](CO)[C@@H](O)[C@H](O)[C@H]4OC4O[C@@H](C)[C@H](O)[C@@H](O)[C@H]4O)cc3O2)cc1O (stereo partly drawn)	nt	-0.7%	0.2%
CCC(C)[C@H](NC(=O)N1CCCCCC1)C(=O)OC (stereo partly drawn)	nt	-12.3%	-25.6%
CC1CN(S(=O)(=O)c2ccc(F)cc2)C(C)N1C(=O)N1CCOCC1 (stereo not drawn)	nt	-10.9%	-18.1%
O=C(CN1CCCCC1)Nc1ccc(C(F)(F)F)cc1Cl	nt	0.1%	1.9%
CC(C)c1ccc(NC(=S)NCc2cccs2)cc1	-2.4%	?	15.8µM*
SMILES	Luc counter	Gal4-VP16 FLuc	RORgamma inh
CCCCc1nc2c(c3c1C[C@H](C)OC3)CN(C(=O)Nc1ccc(OC)cc1)CC2	-1.3%[7.66 µM]	nt	nt
COCCCN1C2=C(C(=O)CC(C)(C)C2)C(c2ccc(O)c(OC)c2)C2=C1CC(C)(C)CC2=O	nt	5.2%	-24.3%
Cc1cc(C)nc(-n2nc(C)cc2NC(=O)C(C)C)n1	-0.3%	25.4%	5.01µM*
Cc1c(NC(=S)NC(=O)c2ccc(-c3ccc(Cl)cc3)o2)cccc1C(=O)O	0.9%	-17.2%	18.6%
C=CCN1C(=O)/C(=C/C(=O)OC)S/C1=N\NC(=O)c1ccccc1	nt	17.8µM*	7.94µM*
C=CCn1c(SCC(=O)NC2CC2)nnc1-c1cccs1	nt	-2.0%	-2.2%
Cc1ccc(-c2c(C(=O)N/N=C/c3ccc4c(c3)OCO4)nnn2-c2nonc2N)cc1	nt	0.6%	-18.3%
CC1=NN(C(=O)c2csc(C)c2C)C(O)(C(F)(F)F)C1 (stereo not drawn)	-0.9%	4.47µM*	5.62µM*
CCc1c(O)c(-c2ccccc2)c(=O)n(-c2ccccn2)c1-c1ccccc1	nt	-4.1%	18.9%
COc1ccc(C(=O)N2N=C(c3cccc(OC)c3)CC2(O)C(F)(F)F)cc1 (stereo not drawn)	-0.6%	-67.9%	11.2µM*
O=c1[nH]c2cc(NCCO)c([N+](=O)[O-])cc2[nH]1	-3.7%	-2.3%	-6.7%
O=C(O)CSc1cc(NS(=O)(=O)c2ccc(Cl)cc2)c2ccccc2c1O	nt	?	-24.4%
O=C(CN1C(=O)/C(=C/c2ccccc2F)SC1=S)NC1C=CS(=O)(=O)C1 (stereo not drawn)	nt	-9.2%	38.3%
COc1ccc(OC)c(-n2c(=S)[nH]c3cc(C(=O)N(C)Cc4ccccc4)ccc3c2=O)c1	-0.5%	?	12.6µM*
CC(/C=C/c1ccc2c(c1)OCO2)=N/NC(=O)COc1ccc(C)cc1	nt	-2.4%	-7.2%
CCc1ccc2c(c1)/C(=C/C(=O)c1cccs1)C(=O)N2	-0.5%	10µM*	5.62µM*
CCOc1c(Cl)cc(/C=N/NC(N)=S)cc1OC	-1.2%	15.8µM*	7.08µM*
Cc1cc(C)n(C(=O)Cn2nc(C(F)F)cc2C)n1	1.1%	4.4%	20.8%
CC1=[N+](C)c2ccc3ccccc3c2C1(C)C	-2.7%	2.51µM*	?
Cc1ccc(S(=O)(=O)N(C)Cc2ccc(-c3nnc4n3CCC4)cc2)cc1	-3.2%	-1.7%	13.6%[10 µM]
CNc1nc(-c2ccc(N(C)C)cc2)nc2ccccc12	-1.0%	?	?
Cc1ccc(F)cc1NC(=S)NCCc1ccccc1	2.3%	-92.0%	?
COCCCN1CN(Cc2ccccc2)CNC1=S	3.8%	?	11.2µM*
CCCCCCCC(=O)N/N=C(\C)c1ccc(O)cc1O	0.9%	11.2µM*	7.08µM*
COc1ccccc1NC(=O)CC1S/C(=N/N=C2\CCCc3ccccc32)NC1=O (stereo not drawn)	0.3%	5.9%	7.9%
SMILES	Luc counter	Gal4-VP16 FLuc	RORgamma inh
CNC(=S)NNC(=O)c1sccc1OCc1ccc(Cl)cc1Cl	-3.3%	?	?
O=[N+]([O-])c1ccc(CSc2nnc(Cc3ccccc3)n2-c2ccc(F)cc2)cc1	3.8%	10µM*	?
COc1ccc(NC(=O)CN(c2ccc(OC)cc2)S(=O)(=O)c2ccc(OC)c(OC)c2)cc1	nt	-8.2%	10.9%
Cc1c(C(=O)N2CCCC2)oc2c1-c1nn(CC(=O)NCCCOC(C)C)cc1CC2	nt	0.3%	2.5%
Cc1cccc(NC(=O)C(C)n2cc([N+](=O)[O-])cn2)n1 (stereo not drawn)	1.3%	-11.8%	1.2%
COc1ccc(CSc2nnc(Cc3sc(-c4ccccc4)nc3-c3ccccc3)o2)cc1	0.0%	-1.5%	15.3%
Cc1ccc(S(=O)(=O)Nc2ccc(Cl)cn2)cc1C	nt	7.6%	1.0%
Cc1ccc(-n2ncc3c(=O)n(CC(=O)N4CCN(c5ccccc5)CC4)cnc32)cc1C	1.9%	-17.3%	-27.1%
CN(C)c1ncc2nc(-c3ccc(F)cc3)c(=O)n(CCc3ccccc3)c2n1	nt	7.2%	-8.1%
Cn1c(SCc2ccccn2)nnc1-c1ccccc1	5.4%	-20.0%	17.3%
OC/C(Br)=C(\Br)CO	nt	-1.6%	8.7%
O=C(Nc1cccc([N+](=O)[O-])c1)ONC1=NCCCCC1	nt	-1.0%	-5.9%
Cc1cnc(C(=O)OCC(=O)N(C(C)C)C(C)C)cn1	-0.9%	-4.0%	-3.9%
CC1CCCN(c2ccc(C(=O)Nc3ccc4c(c3)OCO4)cc2[N+](=O)[O-])C1 (stereo not drawn)	0.5%	-0.7%	?
CC(C)(C)C1(O)CC(C(F)(F)F)=NN1C(=O)Cc1ccc([N+](=O)[O-])cc1 (stereo not drawn)	11.5%	-7.7%	?
CCn1c(CSc2nc3ccccc3s2)nnc1SCC(=O)c1ccc(Cl)cc1	-2.0%	-10.9%	-34.1%
CN(C(=S)NCCN1CCOCC1)C(c1ccccc1)c1ccccc1	-0.1%	-2.0%	-1.1%
